Records with an inconclusive call do not appear. Where a call stands in place of a potency, no number is given. Calls of active or inactive are those of the source. Calls come from the whole dose curve; as a rule, active = well fitted inhibition curve with a large enough effect; inconclusive = small, poorly fitted or top-dose-only effect; inactive = flat fitted curve, though single readings scatter.
test: P-glycoprotein substrates identified in KB-8-5-11 adenocarcinoma cell line, qHTS therapeutic library screen (AID 1346987); conditions: KB-8-5-11 (P-gp overexpressing) viability, CellTiter-Glo, 72 h; series mostly up to 44.5 µM; note: nearly all actives have a fitted effect of over 65% in size
Procedure, shortened: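 KB-8-5-11: colchicine-selected sub-line of KB-3-1 over-expressing P-gp; assay medium lacked colchicine. 72 h drug exposure at 37 degree C, CellTiter-Glo.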
Potency is the fitted concentration of half-maximal effect.

| SMILES | Potency |
| --- | --- |
| C[C@]12CC[C@@H]3c4ccc(O)c(O)c4CC[C@H]3[C@@H]1CCC2=O | inactive |
| CCOc1ccc(-n2c([C@@H](C)N(Cc3cccnc3)C(=O)Cc3ccc(OC(F)(F)F)cc3)nc3ncccc3c2=O)cc1 | inactive |
| FC(F)(F)c1ccc(CNc2ccc(Cc3c[nH]c4ncc(Cl)cc34)cn2)cn1 | 14.6 µM (active) |
| C/C=C(/C)C(=O)O[C@@H]1C[C@@H](OC(=O)CC(C)C)C2(C)C3C(=O)C=C(C)C2C3C1(C)C (some centres undefined) | inactive |
| C=C1C(=O)OC2/C=C(\C)CC/C=C(\C)CC(OC(C)=O)C12 (centres undefined) | inactive |
| Clc1ccc(Nc2nc3ccccc3c3nc(C4CCCCC4)[nH]c23)cc1Cl | 16.4 µM (active) |
| Nc1nc2c(ncn2C2OC3COP(=O)(O)OC3C2O)c(=O)[nH]1 (centres undefined) | inactive |
| C/C=C/C1=CC2=C(CO1)C(=O)C(C)(OC(=O)c1c(C)cc(O)cc1OC)C(O)C2 (centres undefined) | inactive |
| COCCNCc1ccc(-c2cc3nccc(Oc4ccc(NC(=O)C5(C(=O)Nc6ccc(F)cc6)CC5)cc4F)c3s2)nc1 | 4.61 µM (active) |
| CC(C)n1c(=O)c(C(=O)NC2CC3CCC(C2)N3C[C@@H](O)CN(C)S(C)(=O)=O)cc2ccccc21 (some centres undefined) | inactive |
| COc1c(C)cnc(Cn2cc(C#CCC(C)(C)O)c3c(Cl)nc(N)nc32)c1C | 0.0326 µM (active) |
| COc1ccc(S(=O)(=O)n2cnc3cc(C)c(C)cc32)cc1 | inactive |
| CN1CCN(c2ccc(OC(F)(F)F)c(Nc3ncc4c(n3)-c3c(c(C(N)=O)nn3CCO)CC4)c2)CC1 | 0.517 µM (active) |
| O=C(NC1CCN(CCCCC2(C(=O)NCC(F)(F)F)c3ccccc3-c3ccccc32)CC1)c1ccccc1-c1ccc(C(F)(F)F)cc1 | 20.6 µM (active) |
